From PubChem
In the library only some 9.3% were active in any assay of this set; here they are far more common.
NPC1 promoter act = activators of NPC1 promoter. Potency, µM (highest dose often 9.22 µM), for inactives: at the highest dose activation, hits mostly activators. Huh7 NPC1 promoter luciferase reporter, 24 h. actives 2.4% (n = 320,000); further: % of control where 0% means no effect; nearly all actives have a fitted effect of over 60% in size
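Huh7 reporter cells (NPC1 promoter driving luciferase) are dosed with compound for 24 h at 37 °C, 5% CO2; luciferase detection reagent is then added and luminescence measured after 10 min at ambient temperature.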
SMN2 splice up = increases expression of the SMN2 splice variant. HEK293 SMN2-luciferase splicing reporter, luminescence, 30-36 h. Potency, µM (series often up to 46.1 µM), inactives show at the highest dose activity change, positive = activation, usual class: activators. actives 2.8% (n = 210,000). AID 1458; further: % of control where 0% means no effect; nearly all actives have a fitted effect of over 55% in size
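qHTS luciferase splicing reporter: luminescence rises when SMN2 exon 7 is included in transfected HEK293 cells. Compound exposure lasted 30-36 h at 37C, with 4.5 mM final sodium butyrate as control, followed by a ONE-Glo read.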
FLuc counter = inhibits or activates purified firefly luciferase, miR-21 counter-screen; P08659; purified FLuc, Km substrates, luminescence inhibition; actives 6.9% (n = 360,000); AID 588342; Potency, µM (titrated, usually from 57.5 µM), inactives show at the highest dose activity change, negative = inhibition, most hits filed as inhibitors;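 further: plate controls were vehicle for no effect and reference inhibitor for full effect; nearly all actives have a fitted effect of over 55% in size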
Target sequence (P08659 whole entry, looked up): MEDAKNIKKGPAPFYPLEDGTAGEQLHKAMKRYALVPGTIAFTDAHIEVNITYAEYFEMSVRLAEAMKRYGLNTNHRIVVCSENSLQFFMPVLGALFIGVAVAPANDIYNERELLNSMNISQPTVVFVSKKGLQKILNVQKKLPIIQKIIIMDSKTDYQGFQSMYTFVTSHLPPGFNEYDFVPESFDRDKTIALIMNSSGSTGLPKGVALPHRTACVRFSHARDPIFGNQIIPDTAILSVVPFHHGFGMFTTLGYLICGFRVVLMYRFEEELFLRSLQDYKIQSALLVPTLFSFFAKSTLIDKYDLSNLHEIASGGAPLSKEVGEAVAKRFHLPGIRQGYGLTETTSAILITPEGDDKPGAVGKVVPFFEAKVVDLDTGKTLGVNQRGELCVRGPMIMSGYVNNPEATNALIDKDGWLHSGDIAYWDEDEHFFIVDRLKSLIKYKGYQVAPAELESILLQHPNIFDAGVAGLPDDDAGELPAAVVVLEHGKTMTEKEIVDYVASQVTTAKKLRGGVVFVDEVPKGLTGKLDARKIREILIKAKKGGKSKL
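Biochemical qHTS of compounds, final roughly 60 µM downward over six points, against 10 nM purified firefly luciferase using Km concentrations of substrates (10 uM D-luciferin, 10 uM ATP) in Tris acetate pH 7.5 buffer; luminescence output.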
Rab9 prom act = activators of Rab9 promoter | Potency, µM (titrated, usually from 9.22 µM), without a hit: at the highest dose activation, negative = inhibition, hits mostly activators | AID 485297 | Huh7 Rab9 promoter-luciferase reporter, luminescence, 24 h | actives 2.8% (n = 320,000); further: % of control where 0% means no effect; nearly all actives have a fitted effect of over 60% in size
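Rab9 promoter-driven luciferase in stably transfected Huh7 cells; 1500 cells/well rested 2 h, exposed to compound in DMSO for 24 h at 37 °C, 5% CO2. Luminescence read 10 min after adding luciferase reagent at ambient temperature.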
ELG1 genotox = induces genotoxicity in HEK293T cells with luciferase-tagged ELG1 | actives 1.3% (n = 330,000) | HEK293T ELG1-luciferase reporter, luminescence, 16 h | Potency, µM (highest dose often 46 µM), inactives show top-dose activity change, positive = activation, actives largely listed as activators | AID 504466; further: % of control where 0% means no effect; nearly all actives have a fitted effect of over 60% in size
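DMSO vehicle served as control against compound-treated ELG1-luciferase HEK293T cells; exposure lasted 16 hr at 37 °C and 5% CO2, followed by ONE-Glo luminescence detection after 30 min.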
ELG1 DNA repair = ELG1-dependent DNA repair inhibition | Potency, µM (top dose mostly 46.1 µM), without a hit: at the highest dose activity change, negative = inhibition, hits mostly inhibitors | actives 2.3% (n = 330,000) | HEK293T ELG1-luciferase reporter, luminescence, 16 h; DNA damage induced by 5-fluorouridine | AID 504467; further: on the % scale 0 is the no-effect control and ±100 the full control effect; nearly all actives have a fitted effect of over 55% in size
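HEK293T cells expressing luciferase-tagged ELG1 (2,000/well) received 5-Fluorouridine plus compound or DMSO for 16 hr at 37 °C. Luciferase was read by ONE-Glo luminescence after 30 min at room temperature.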
The depositor's hits bear a star; ? = inconclusive; / = no result shown; [ ] = another dose, or the depositor's remark. The call rests on the fitted dose curve; in most records, active means well fitted curve in the direction sought with a large enough effect; inconclusive means small, poorly fitted or top-dose-only effect, or another doubt; inactive means no such curve, though single readings can be large; an effect the other way counts as inactive or inconclusive. Potency means the concentration at half of the fitted maximal effect.

SMILES | NPC1 promoter act | SMN2 splice up | FLuc counter | Rab9 prom act | ELG1 genotox | ELG1 DNA repair
Cc1ccc2nc(SCC(=O)Nc3cccnc3Cl)[nH]c2c1 | -1.6% | / | -12.0% | -5.9% | -0.8% | 9.7%
COc1ccc(-n2ncc3c(Nc4cccc(C)c4)ncnc32)cc1 | 2.82µM* | ? | 10.7µM* | 3.98µM* | ? | ?
O=C(Nc1sc(-c2ccccc2)cc1C(=O)O)c1ccccc1 | 3.16µM* | / | ? | 2.82µM* | 23.1% | ?
c1ccc(CSCc2cn3ccccc3n2)cc1 | 2.82µM* | 15.8µM* | 16.9µM* | 1.12µM* | ? | ?
O=C(Nc1ccc(F)cc1F)c1cccc2c1C(=O)N(C1CCCCC1)C2 | / | 1.9% | -0.3% | / | / | /
CC1CCC(C(C)C)C(OC(=O)Cn2c(-c3ccc(Cl)cc3)[n+](C)c3ccccc32)C1 (stereo not given) | -25.4% | / | 5.7% | -25.5% | -8.5% | ?
O=C1NC2(CCCCC2)NN1c1ccccc1 | / | -6.6% | 3.8% | / | / | /
C/C(=N\Nc1nc2ccccc2s1)c1ccc2c(c1)OCO2 | 27.0% | 17.8µM* | 9.53µM* | ? | ? | ?
CCOc1ccccc1C(=O)Nc1cccc2cccnc12 | -2.2% | / | 26.9µM* | 0.2% | -4.9% | 7.2%
Cc1nn2cc(-c3cccc(Cl)c3)cnc2c1Cl | -11.9% | 12.6µM* | -19.5% | ? | 18.2% | ?
CCCCc1nnc(NC(=O)CC(=O)Nc2ccccc2C(=O)O)s1 | 9.6% | -13.5% | 16.9µM* | -0.9% | 1.8% | 1.9%
COc1cccc(C(=O)N/N=C/C(Br)=C/c2ccccc2)c1 | 1.2% | 22.7% | 10.7µM* | 13.3% | 17.7% | 5.1%
Cc1cnc(NC(=O)c2cc3c(s2)CCCC3)s1 | ? | ? | 0.269µM* | 0.708µM* | ? | ?
O=C(CN1CCCCC1)Nc1nc(-c2ccccc2)cs1 | ? | / | 21.3µM* | 22.4% | ? | ?
Nc1nc(COc2ccc3ccccc3c2)cs1 | / | 29.9% | 12µM* | / | / | /
COc1ccc(OCC(=O)OCC(=O)N2C(C)CCCC2C)cc1 (stereo not given) | 0.2% | / | 0.1% | -3.8% | -1.2% | 22.6%
O=C(COC(=O)c1cnccn1)c1ccc(C2CCCCC2)cc1 | -0.7% | / | 2.39µM* | 1.5% | -0.1% | 7.5%
Cc1ccc(S(=O)(=O)N/N=C/c2cccn2-c2ccc(Cl)cc2)cc1 | ? | -19.6% | 0.536µM* | ? | 10.7% | ?
COc1cc(OC)cc(-c2cc3ccc(OC)cc3cn2)c1 | ? | / | 0.269µM* | ? | ? | ?
COc1ccc(-c2cc3nc(C)cc(N4CC(C)CC(C)C4)n3n2)cc1 (stereo not given) | 1.7% | -9.3% | -14.8% | 1.3% | -3.1% | ?
CC(=O)Nc1ccc(NC(=O)Nc2ccc(C)c(C)c2)cc1 | -0.5% | 6.8% | -1.9% | 14.9% | ? | -3.8%
Cc1cccnc1NC(=O)C1CC(=O)N(c2ccc3c(c2)OCCO3)C1 (stereo not given) | -1.4% | / | -3.0% | -1.8% | 1.2% | 14.8%
CCOC(=O)c1c(NC(=O)c2ccc(F)cc2)sc2c1CCC(CC)C2 (stereo not given) | / | -8.3% | -4.7% | / | / | /
Clc1nssc1=Nc1ccc(Br)cc1 | 3.9% | -11.7% | 23.9µM* | -1.6% | -5.8% | ?
Clc1cccc(OCCCCN2CCCCC2)c1 | -3.2% | / | -0.6% | -1.3% | 0.4% | -3.5%
SMILES | NPC1 promoter act | SMN2 splice up | FLuc counter | Rab9 prom act | ELG1 genotox | ELG1 DNA repair
CC(C)[C@H](Sc1nc(N)nc2nc[nH]c12)C(=O)O | / | -4.4%[9.22 µM] | / | / | / | /
CCOC(=O)N1CCN(C(=O)C2CCCN(S(=O)(=O)c3ccc(F)cc3)C2)CC1 (stereo not given) | 1.6% | -10.3% | 0.4% | 1.1% | -4.1% | -0.7%
CCOC(=O)CC1C(=O)NCCN1S(=O)(=O)c1ccc(Br)cc1 (stereo not given) | -4.8% | 12.7% | -1.6% | 0.2% | 0.1% | -7.7%
COc1ccccc1/C=C/C=N/n1c(-c2cc(C)[nH]n2)n[nH]c1=S | -1.3% | 0.3% | 21.3µM* | 1.2% | 3.2% | 3.2%
CC(C)(C)Nc1nc2cc([N+](=O)[O-])ccc2o1 | -0.2% | / | ? | 0.6% | 9.0% | ?
COC(=O)[C@@H](NC(=O)Nc1ccc2c(c1)OCCO2)C(C)C | 0.5% | -7.0% | -6.6% | 1.6% | 2.9% | 10.4%
Cn1cc(-c2nc3ccccc3[nH]2)c2ccccc21 | ? | 22.4µM* | 4.26µM* | ? | 6.1% | ?
O=C(CCC(=O)Nc1ccc(Cl)cc1Cl)NNC(=O)Nc1ccccc1 | -2.0% | 6.1% | 0.3% | -2.7% | -6.4% | -10.7%
O=C(Nc1ccc(OC(F)F)c(Cl)c1)c1cccc(OC(F)F)c1 | 12.4% | -1.5% | 19µM* | 19.9% | -7.7% | ?
COc1ccc(COc2cc(-c3cccc(OC)c3)nc3ccc(NC(C)=O)cc23)cc1 | 0.7% | -52.0% | -12.2% | -3.7% | 1.6% | ?
Nc1sc(-c2ccccc2)cc1-c1n[nH]c(=S)n1C1CCCCC1 | -28.6% | / | 0.2% | -21.1% | -2.7% | 20.6µM*
CC(/C=N/Nc1ccc2nncn2n1)=C\c1ccccc1 | 2.4% | / | 15.1µM* | 11.8% | 4.9% | ?
Cc1[nH]n(-c2ccccc2)c(=O)c1C=NCc1ccco1 | 3.55µM* | 11.2µM* | 9.53µM* | 1.78µM* | 16.4µM* | ?
O=C1Oc2ccccc2C2(O)C3CCCCCC3C12 (stereo not given) | -8.9% | 12.1% | -2.2% | -3.4% | -0.9% | ?
O=C(COc1ccc2ccccc2c1)NC1CC(=O)N(c2cccc(F)c2)C1 (stereo not given) | / | / | -2.1% | / | / | /
Cc1cccc(C(=O)Nc2nnc(SCC(=O)NC3CC3)s2)c1 | ? | / | 19µM* | ? | ? | ?
S=C(Nc1ccccc1)N1N=CCC1c1ccccc1 (stereo not given) | 22.2% | -8.3% | 16.9µM* | 29.9% | ? | ?
